PubChem BioAssay (NCI)
Compounds without any hit were thinned out: in the full panel of roughly 83,000, 20% have a hit.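 Interpretation: 100, growth as untreated; towards 0, rising growth inhibition; 0, no net growth; 0 to -100, cell death. Compounds scoring below 10 were considered active.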 Values without a mark were called inactive. Active and inactive are the calls of the source.

What was measured:
Test in all cases: NCI-60 one-dose screen, 48 h (100 = growth as untreated, 0 = no growth, -100 = all killed)
Conditions in all cases: 10 µM unless noted
[1] = system: NCI-H23 lung
[2] = system: NCI-H226 lung
[3] = system: NCI-H322M lung
[4] = system: HOP-62 NSCLC
[5] = system: NCI-H460 lung
[6] = system: HOP-92 NSCLC
[7] = system: NCI-H522 lung
[8] = system: A549/ATCC NSCLC
[9] = system: 786-0 renal
[10] = system: COLO 205 colon
[11] = system: DU-145 prostate
[12] = system: K-562 leukemia
[13] = system: MDA-MB-231 breast
[14] = system: RXF 393 renal
[15] = system: SF-268 CNS
[16] = system: SF-295 CNS
[17] = system: SF-539 CNS
[18] = system: UACC-257 melanoma
[19] = system: M14 melanoma
[20] = system: MALME-3M melanoma

With `CCCCNc1ccc(-c2ccc(NCCCC)cc2)cc1` the growth [1] was 65.5%, the growth [2] was 73.4% and the growth [3] was 95.9%. The growth [4] was 91.2%, the growth [5] was 65.8% and the growth [6] was 97.7%. For the same molecule, the growth [7] was 46.2%, the growth [8] was 61.6% and the growth [9] was 58.9%. For the same molecule, the growth [10] was 111%, the growth [11] was 83.1% and the growth [12] was 46.7%. For the same molecule, the growth [13] was 84.1%, the growth [14] was 79.7% and the growth [15] was 70%. For the same molecule, the growth [16] was 57.4%, the growth [17] was 49.5% and the growth [18] was 70.7%. The growth [19] was 71.7%.

`OC1Cc2ccccc2C1` gave a growth [1] of 90.2%, a growth [2] of 101% and a growth [3] of 98.7%. For the same molecule, the growth [4] was 95.7%, the growth [5] was 104% and the growth [6] was 68.7%. It also gave a growth [7] of 92.6%, a growth [8] of 97.1% and a growth [9] of 98.7%. The growth [10] was 98.8%, the growth [11] was 103% and the growth [12] was 48.3%. For the same molecule, the growth [20] was 95.2%, the growth [14] was 101% and the growth [15] was 102%. For the same molecule, the growth [16] was 95.2%, the growth [17] was 97.1% and the growth [18] was 90.9%. The growth [19] was 94.9%.

With `N=C(N)c1nn(C2OC(CO)C(O)C2O)c2nc[nH]c(=O)c12` (stereo unspecified) the growth [1] was -34.1% (active), the growth [2] was 13.5% and the growth [3] was 6.64% (active). The growth [4] was -12% (active), the growth [5] was 2.95% (active) and the growth [6] was -23.5% (active). For the same molecule, the growth [7] was 11.5%, the growth [8] was 19.1% and the growth [9] was -2.36% (active). For the same molecule, the growth [10] was -11.5% (active), the growth [11] was -49.1% (active) and the growth [12] was -5.78% (active). For the same molecule, the growth [20] was -39.9% (active), the growth [13] was -15.3% (active) and the growth [15] was -7.38% (active). For the same molecule, the growth [16] was 8.51% (active), the growth [17] was -43.8% (active) and the growth [18] was 3.08% (active). The growth [19] was -54.8% (active).

`O=C(O)c1ccc([N+](=O)[O-])cc1S(=O)(=O)O` showed a growth [1] of 104%, a growth [2] of 104% and a growth [3] of 113%. For the same molecule, the growth [4] was 107%, the growth [5] was 105% and the growth [6] was 119%. The growth [7] was 101%, the growth [8] was 97.2% and the growth [9] was 102%. It also gave a growth [10] of 112%, a growth [11] of 104% and a growth [12] of 107%. The growth [20] was 108%, the growth [14] was 114% and the growth [15] was 98%. The growth [16] was 102%, the growth [17] was 107% and the growth [18] was 100%. It also gave a growth [19] of 108%.

`COc1ccc(Br)c(C=O)c1` gave a growth [1] of 91.4%, a growth [2] of 84.5% and a growth [3] of 89.8%. For the same molecule, the growth [4] was 67.4%, the growth [5] was 101% and the growth [6] was 68.8%. It also gave a growth [7] of 98.2%, a growth [8] of 92.6% and a growth [9] of 69.3%. It also gave a growth [10] of 102%, a growth [11] of 88.1% and a growth [12] of 11.6%. For the same molecule, the growth [20] was 66.2%, the growth [14] was 80.1% and the growth [15] was 60.8%. It also gave a growth [16] of 65.7%, a growth [17] of 30.5% and a growth [18] of 79.7%. The growth [19] was 46.1%.

Work on `CCCOCc1cn[nH]n1` yielded a growth [1] of 107%, a growth [2] of 104% and a growth [3] of 102%. It also gave a growth [4] of 99.8%, a growth [5] of 111% and a growth [6] of 106%. It also gave a growth [7] of 99.3%, a growth [8] of 96% and a growth [9] of 102%. For the same molecule, the growth [10] was 111%, the growth [11] was 108% and the growth [12] was 104%. It also gave a growth [13] of 110%, a growth [14] of 109% and a growth [15] of 103%. It also gave a growth [16] of 101%, a growth [17] of 98.8% and a growth [18] of 94%. For the same molecule, the growth [19] was 106%.

For `CC(C)NC(=O)OCc1c(COC(=O)NC(C)C)c(-c2ccc(Cl)cc2)n2c1CCC2`, the growth [1] was 36.5%, the growth [2] was 63% and the growth [3] was 62.8%. The growth [4] was 46.4%, the growth [5] was 24.6% and the growth [6] was 26.2%. The growth [7] was 51.2%, the growth [8] was 66.5% and the growth [9] was 36.4%. It also gave a growth [10] of 57.2%, a growth [11] of 15% and a growth [12] of 58.4%. The growth [20] was 59.3%, the growth [13] was 65.8% and the growth [15] was 31%. The growth [16] was 20.8%, the growth [17] was 16.3% and the growth [18] was 88.8%. The growth [19] was 33.2%.

`C(=C\c1ccncc1)/c1ccncc1` showed a growth [1] of 98.7%, a growth [2] of 96.4% and a growth [3] of 90.8%. The growth [4] was 101%, the growth [5] was 107% and the growth [6] was 87.9%. For the same molecule, the growth [7] was 5.51% (active), the growth [8] was 96.5% and the growth [9] was 107%. It also gave a growth [10] of 115%, a growth [11] of 145% and a growth [20] of 87.1%. For the same molecule, the growth [13] was 110%, the growth [15] was 146% and the growth [16] was 107%. It also gave a growth [17] of 104%, a growth [18] of 108% and a growth [19] of 105%.
